# Test results taken from PubChem BioAssay (NCATS).
# Records with an inconclusive call do not appear. Entries that show only a call come without a potency. Calls of active or inactive are those of the source. Unless noted, the call rests on the fitted dose curve; in most records, active means well fitted curve in the direction sought with a large enough effect; inconclusive means small, poorly fitted or top-dose-only effect, or another doubt; inactive means no such curve, though single readings can be large; an effect the other way counts as inactive or inconclusive.
# Experiments:
# [1] = Cytometric Cell-Based qHTS for Inhibitors of the mTORC1 Signaling Pathway in MEF (Tsc2-/-, p53-/-) Cells (AID 2660);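 further: percent of cells above a phospho-rpS6 to PI ratio cutoff in each well; series mostly up to about 38 µM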
# How it was run: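 Tsc2-/-, p53-/- MEFs (empty vector) exposed to compound 24 h at 37 C, fixed, stained with Alexa-488 anti-phospho-rpS6 Ser235/236 and propidium iodide. Acumen laser scanning; phospho-S6/PI ratio thresholded against 7.5 nM rapamycin, reported as % positive cells.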
# [2] = High Content Imaging Cell-Based qHTS for Inhibitors of the mTORC1 Signaling Pathway in MEF (Tsc2-/-, p53-/-) Cells (AID 2666);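 further: percent of cells scored positive for phospho-rpS6 Ser235/236 immunostaining by imaging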; further: potency means the concentration at half of the fitted maximal effect
# How it was run: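 Cells were plated, dosed with compound after 24 hrs, and incubated another 24 hrs at 37 degree Celsius. Fixed cells were immunostained for phospho-rpS6 Ser235/236 and counterstained, and the normalized signal was scored as % active cells against rapamycin and DMSO controls.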
# [3] = High Content Imaging Cell-Based qHTS for Inhibitors of the mTORC1 Signaling Pathway in MEF Cells (AID 2667); further: potency means the concentration at half of the fitted maximal effect
# How it was run: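 Immunofluorescence for rpS6 phosphorylation in MEFs of Tsc2-/-, p53-/- background rescued with WT Tsc2. Compound exposure lasted 24 hrs. Inhibition was scored against rapamycin-treated control wells.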
# [4] = molecular target: DNA polymerase III PolC-type (Bacillus subtilis (strain 168)) (UniProt P13267); assay: qHTS Validation Assay for the Inhibitors of DNA Replication in Gram-Positive Bacteria (AID 485295);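 further: reconstituted holoenzyme with PolC plus beta clamp SSB and primase; PicoGreen fluorescence of double-stranded DNA made on primed circular M13 template; series mostly up to about 57 µM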
# How it was run: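 Double-stranded DNA product detected by PicoGreen fluorescence after EDTA quench. Compound incubated with B. subtilis holoenzyme (PolC, beta subunit, SSB, primase) before substrate addition; primed replication of M13Gori with dNTPs and NTPs at room temperature; DMSO defines 0% inhibition.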
# [5] = molecular target: Tumor susceptibility gene 101 protein (Homo sapiens) (UniProt Q99816); assay: qHTS Validation Assay for Iinhibitors of HIV-1 Budding by Blocking the Interaction of PTAP/TSG101 (AID 485342; calls by dose curve)
# How it was run: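 Fluorescence polarization of 50 nM FITC-PTAP peptide bound to 10 uM Tsg101 binding domain was read after 20 min room-temperature incubation with compounds, in 10 mM HEPES pH 7.5, 0.15 M NaCl, 0.01% Tween 20.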
# [6] = Quantitative high throughput screen for delayed death inhibitors of the malarial parasite plastid, 96 hour incubation (AID 488745); further: nearly all actives have a fitted effect of over 70% in size; further: potency means the concentration at half of the fitted maximal effect
# How it was run: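 Infected erythrocytes were added to compound in Albumax-supplemented RPMI 1640 at 0.1% parasitemia and 2% hematocrit (final), incubated 96 h at 37 C under 5% CO2, then luciferase reagent was added and luminescence measured.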
# [7] = Quantitative high throughput screen for delayed death inhibitors of the malarial parasite plastid, 48 hour incubation (AID 488752); further: nearly all actives have a fitted effect of over 65% in size; further: potency means the concentration at half of the fitted maximal effect
# How it was run: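 Readout is firefly luciferase luminescence from a reporter integrated into the parasite genome, with lower signal taken as inhibited growth. Infected red cells (0.1% parasitemia, 2% hematocrit final) are cultured with compound for one 48 h cycle at 37 C.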
# [8] = molecular target: Thioredoxin reductase 1, cytoplasmic (Rattus norvegicus) (UniProt O89049); assay: qHTS Assay for Substrates of Mammalian Selenoprotein Thioredoxin Reductase 1 (TrxR1) (AID 488772);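 further: NADPH fluorescence in the first read after selenite addition and not the 8 min delta; series mostly up to about 57 µM; a drop in NADPH fluorescence below the no-compound background marks a TrxR1 substrate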
# How it was run: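 Quantitative HTS in Tris-HCl buffer at pH 7.5 with EDTA and Tween-20, using rat TrxR1, 400 uM NADPH and 400 uM selenite (final). A fall in initial NADPH fluorescence relative to background marked substrate behaviour.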
# [9] = molecular target: Thioredoxin reductase 1, cytoplasmic (Rattus norvegicus) (UniProt O89049); assay: qHTS Assay for Inhibitors of Mammalian Selenoprotein Thioredoxin Reductase 1 (TrxR1) (AID 488773); details: Potency: inhibition; further: nearly all actives have a fitted effect of over 40% in size; further: potency means the concentration at half of the fitted maximal effect
# How it was run: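 Steps: enzyme (90 nM) plus NADPH (400 uM final), 5 min at ~22 deg C; compound added, 15 min; selenite (400 uM final) added; fluorescence followed for 8 min. Concentration-response curves derived from the normalized delta values.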
# [10] = molecular target: M-phase phosphoprotein 8 (Homo sapiens) (UniProt Q99549); assay: qHTS Validation Assay for Inhibitors for MPP8 Chromodomain Interactions with Methylated Histone Tails (AID 488949);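 further: AlphaScreen signal from MPP8 chromodomain bound to biotinylated H3K9me3 peptide; top concentration of the series differs between compounds; nearly all actives have a fitted effect of over 55% in size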
# How it was run: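 AlphaScreen proximity signal from streptavidin donor and Ni-chelate acceptor beads (10 ug/mL each) reported binding of MPP8 to trimethyl-K9 H3(1-18) peptide, both at 50 nM. The complex formed 30 min before a 30 min compound exposure at room temperature, in PBS pH 7.4.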
# [11] = molecular target: Methanococcus maripaludis chaperonin (MmCpn) (UniProt Q6LX38); assay: High-Throughput Screening for Modulators of Cytosolic Chaperonin Activity: MmCpn Primary Screen (AID 488978);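 further: 50 nM MmCpn enzyme hydrolysing 30 µM ATP at 37 °C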
# How it was run: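 ATPase activity of 50 nM MmCpn was assayed with 30 uM ATP, 10 minutes at 37C, after a 5 min compound preincubation at room temperature. ADP production was read as HTRF emission at 590 and 665 nm.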
# [12] = Cytometry Cell-Based qHTS for Inhibitors of the mTORC1 Signaling Pathway in MEF cells (AID 2668);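 further: Tsc2-/- p53-/- mouse embryonic fibroblasts stably re-expressing wild-type Tsc2; percent cells positive for phospho-rpS6 Ser235/236 relative to propidium iodide stain; series mostly up to about 38 µM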
# How it was run: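 Phospho-rpS6 (Ser235/236) immunofluorescence over PI signal, scored as % positive cells using thresholds from 7.5 nM rapamycin and DMSO wells, after 24 h compound exposure of WT-Tsc2-rescued Tsc2-/-, p53-/- MEFs. PI cell count recorded for viability.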
# [13] = Validation screen for small molecules that induce DNA re-replication in MCF 10A normal breast cells (AID 463097); further: nearly all actives have a fitted effect of over 60% in size
# How it was run: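 Read-out is Hoechst total nuclear intensity by fluorescence scanning imager, flagging increased high-DNA-content nuclei. Compounds were incubated with MCF 10A cells for 48 hr (37 C, 5% CO2) before 40 min staining.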
# [14] = molecular target: Ubiquitin carboxyl-terminal hydrolase 2 (Homo sapiens) (UniProt O75604); assay: qHTS Validation Assay for Inhibitors of Ubiquitin-specific Protease USP2a Using CHOP2 as the Reporter (AID 463106)
# How it was run: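 10nM USP2 core + cpd, 30min RT; add 25nM Ub-CHOP2/25nM substrate; 60min RT; FI 485/531nm. Buffer Tris pH 8.0, CaCl2, BME, CHAPS. Norm. to NEM = 100% inhibition; time-zero read flags fluorescent artifacts.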
# [15] = qHTS Validation Assay to Find Inhibitors of Chronic Active B-Cell Receptor Signaling (AID 485345; active means well fitted curve in the direction sought with a large enough effect in the main read-out, with a control signal flat, not every such curve was filed as active)
# How it was run: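 Read-out: ratio of filter-corrected green (IkappaBalpha fusion) to red (native) luciferase signal in doxycycline-induced TMD8 cells after 4 h at 37C. Titration spanned 46 uM–3 nM; Data were normalised to basal cells and 10 uM MG-132 wells.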
# [16] = molecular target: Beta-2 adrenergic receptor (Homo sapiens) (UniProt P07550); assay: qHTS validation assay of beta-arrestin-biased ligands of beta2-adrenergic receptor (AID 485366)
# How it was run: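 Tango cells expressing recombinant beta2-AR and beta-arrestin with tTA-driven luciferase, in DMEM with 1% FBS. Compounds were titrated up to 46 microM for 18 hr at 37 degrees C. Luminescence was read 15 min after substrate; curves were fitted and class-assigned.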
# [17] = molecular target: Flap endonuclease 1 (Homo sapiens) (UniProt P39748); assay: qHTS Validation Assay for the Inhibitors of Human Flap endonuclease 1 (FEN1) (AID 488816); further: potency means the concentration at half of the fitted maximal effect
# How it was run: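 Readings taken at 0 and 15 min after starting the reaction with 50 nM (final) substrate supplied the signal. Compounds had first sat with 10 nM FEN1 reagent for 15 min at room temperature. Values come from Hill-equation concentration-response fits.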
# [18] = molecular target: Chromobox protein homolog 1 (Homo sapiens) (UniProt P83916); assay: qHTS Validation Assay for Inhibitors of HP1-beta Chromodomain Interactions with Methylated Histone Tails (AID 488953); further: nearly all actives have a fitted effect of over 50% in size; further: potency means the concentration at half of the fitted maximal effect
# How it was run: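 50 nM HP1-beta + 50 nM biotin-H3(1-18)K9me3, PBS pH 7.4, 0.01% Tween-20, 30 min RT; compound added, 30 min RT; AlphaScreen beads 10 ug/mL final, 30 min dark; luminescence read.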
# [19] = molecular target: ATP-dependent 6-phosphofructokinase (Trypanosoma brucei brucei) (UniProt O15648); assay: qHTS Validation Assay to Find Inhibitors of T. brucei phosphofructokinase (AID 485368)
# How it was run: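 Activity was read as ADP production by luminescence (ADP-Glo) after 45 min at room temperature. The enzyme was 1.25nM PFK in 0.1M TEA pH 8.0 with 0.5 mM F6P, 0.1mM ATP and 5 mM MgCl2. Compounds were titrated up to 57 uM and % activity normalized to no-enzyme and full-enzyme controls.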
# Thioredoxin reductase 1, cytoplasmic (Rattus norvegicus), sequence (O89049 whole entry, looked up): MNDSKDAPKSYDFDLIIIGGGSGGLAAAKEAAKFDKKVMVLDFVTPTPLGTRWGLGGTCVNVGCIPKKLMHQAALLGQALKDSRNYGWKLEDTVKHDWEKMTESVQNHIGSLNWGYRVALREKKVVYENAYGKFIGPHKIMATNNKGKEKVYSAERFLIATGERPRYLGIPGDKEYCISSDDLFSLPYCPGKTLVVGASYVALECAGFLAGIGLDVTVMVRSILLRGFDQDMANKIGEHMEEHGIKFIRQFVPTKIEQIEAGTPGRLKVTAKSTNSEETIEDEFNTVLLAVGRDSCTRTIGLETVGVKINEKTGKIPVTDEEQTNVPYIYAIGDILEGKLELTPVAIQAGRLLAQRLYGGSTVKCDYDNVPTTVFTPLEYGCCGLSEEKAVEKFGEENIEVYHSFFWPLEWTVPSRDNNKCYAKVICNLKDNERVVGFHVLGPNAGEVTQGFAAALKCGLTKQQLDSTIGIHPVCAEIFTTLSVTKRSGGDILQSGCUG
# Ubiquitin carboxyl-terminal hydrolase 2 (Homo sapiens), sequence (O75604 whole entry, looked up): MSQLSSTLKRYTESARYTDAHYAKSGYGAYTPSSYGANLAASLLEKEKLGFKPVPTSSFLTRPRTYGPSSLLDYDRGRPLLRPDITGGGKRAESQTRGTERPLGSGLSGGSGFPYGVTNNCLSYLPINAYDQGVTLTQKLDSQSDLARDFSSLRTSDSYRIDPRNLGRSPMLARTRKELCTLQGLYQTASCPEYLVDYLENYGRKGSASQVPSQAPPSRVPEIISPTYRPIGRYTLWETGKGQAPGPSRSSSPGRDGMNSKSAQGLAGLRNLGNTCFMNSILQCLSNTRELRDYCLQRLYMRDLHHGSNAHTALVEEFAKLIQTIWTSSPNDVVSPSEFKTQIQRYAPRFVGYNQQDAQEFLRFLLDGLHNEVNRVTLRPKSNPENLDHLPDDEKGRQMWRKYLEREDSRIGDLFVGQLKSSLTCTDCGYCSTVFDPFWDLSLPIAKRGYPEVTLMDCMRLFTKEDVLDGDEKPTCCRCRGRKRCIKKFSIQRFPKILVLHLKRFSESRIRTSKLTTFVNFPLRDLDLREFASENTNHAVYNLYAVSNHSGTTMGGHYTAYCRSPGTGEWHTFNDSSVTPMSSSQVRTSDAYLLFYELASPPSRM
# Tumor susceptibility gene 101 protein (Homo sapiens), sequence (Q99816 whole entry, looked up, the tested form may be a part): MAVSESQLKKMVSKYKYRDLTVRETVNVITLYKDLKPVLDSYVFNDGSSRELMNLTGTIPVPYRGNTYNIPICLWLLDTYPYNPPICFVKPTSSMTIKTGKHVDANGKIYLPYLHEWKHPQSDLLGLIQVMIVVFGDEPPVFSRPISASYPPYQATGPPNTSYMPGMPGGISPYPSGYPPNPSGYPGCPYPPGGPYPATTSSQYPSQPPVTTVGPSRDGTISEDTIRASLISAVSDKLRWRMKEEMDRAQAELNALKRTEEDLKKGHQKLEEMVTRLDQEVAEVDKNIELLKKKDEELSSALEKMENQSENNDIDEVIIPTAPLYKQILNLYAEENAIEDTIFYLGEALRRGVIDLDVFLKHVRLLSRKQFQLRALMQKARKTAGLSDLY
# ATP-dependent 6-phosphofructokinase (Trypanosoma brucei brucei), sequence (O15648 whole entry, looked up): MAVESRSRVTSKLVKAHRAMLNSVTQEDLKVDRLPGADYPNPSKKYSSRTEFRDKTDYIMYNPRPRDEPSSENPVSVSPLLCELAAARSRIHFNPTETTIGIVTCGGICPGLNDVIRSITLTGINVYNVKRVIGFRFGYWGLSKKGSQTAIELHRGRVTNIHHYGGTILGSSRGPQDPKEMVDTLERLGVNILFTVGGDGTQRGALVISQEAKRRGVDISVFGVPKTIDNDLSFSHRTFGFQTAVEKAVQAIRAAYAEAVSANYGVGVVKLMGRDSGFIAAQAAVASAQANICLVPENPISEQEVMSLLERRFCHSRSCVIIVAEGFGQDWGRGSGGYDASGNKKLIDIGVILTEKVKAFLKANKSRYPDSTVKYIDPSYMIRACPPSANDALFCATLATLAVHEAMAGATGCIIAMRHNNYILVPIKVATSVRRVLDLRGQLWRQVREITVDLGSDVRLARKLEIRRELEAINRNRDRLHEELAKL
# Flap endonuclease 1 (Homo sapiens), sequence (P39748 whole entry, looked up): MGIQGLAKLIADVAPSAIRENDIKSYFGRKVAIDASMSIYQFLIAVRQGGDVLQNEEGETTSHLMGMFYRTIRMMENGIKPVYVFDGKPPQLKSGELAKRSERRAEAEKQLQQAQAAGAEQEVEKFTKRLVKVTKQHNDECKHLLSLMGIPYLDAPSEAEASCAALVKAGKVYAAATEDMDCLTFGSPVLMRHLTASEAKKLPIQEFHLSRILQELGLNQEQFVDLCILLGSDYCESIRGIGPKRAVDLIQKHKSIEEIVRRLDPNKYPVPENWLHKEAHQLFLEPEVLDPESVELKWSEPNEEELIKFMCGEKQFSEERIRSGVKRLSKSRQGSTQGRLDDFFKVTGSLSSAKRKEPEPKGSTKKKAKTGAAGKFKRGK
# Chromobox protein homolog 1 (Homo sapiens), sequence (P83916 whole entry, looked up): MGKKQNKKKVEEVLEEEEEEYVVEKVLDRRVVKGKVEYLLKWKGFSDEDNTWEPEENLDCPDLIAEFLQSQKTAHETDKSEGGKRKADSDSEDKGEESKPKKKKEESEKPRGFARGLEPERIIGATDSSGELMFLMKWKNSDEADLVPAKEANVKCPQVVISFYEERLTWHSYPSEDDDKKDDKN
# Methanococcus maripaludis chaperonin (MmCpn), sequence (Q6LX38 1-543): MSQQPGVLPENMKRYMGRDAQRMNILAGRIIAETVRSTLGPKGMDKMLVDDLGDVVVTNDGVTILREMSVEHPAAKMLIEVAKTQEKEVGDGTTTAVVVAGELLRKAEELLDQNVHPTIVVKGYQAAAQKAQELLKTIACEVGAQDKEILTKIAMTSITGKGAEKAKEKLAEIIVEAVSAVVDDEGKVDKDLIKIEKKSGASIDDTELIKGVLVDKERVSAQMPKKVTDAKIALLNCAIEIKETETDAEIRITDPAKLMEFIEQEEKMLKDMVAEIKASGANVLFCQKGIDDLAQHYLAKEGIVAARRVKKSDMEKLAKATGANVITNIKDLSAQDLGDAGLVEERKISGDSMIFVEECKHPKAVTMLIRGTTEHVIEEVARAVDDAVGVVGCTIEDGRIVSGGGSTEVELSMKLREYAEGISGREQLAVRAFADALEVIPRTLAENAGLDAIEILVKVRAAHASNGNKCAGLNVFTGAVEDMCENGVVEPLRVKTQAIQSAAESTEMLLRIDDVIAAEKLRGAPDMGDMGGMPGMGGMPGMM
# Beta-2 adrenergic receptor (Homo sapiens), sequence (P07550 whole entry, looked up): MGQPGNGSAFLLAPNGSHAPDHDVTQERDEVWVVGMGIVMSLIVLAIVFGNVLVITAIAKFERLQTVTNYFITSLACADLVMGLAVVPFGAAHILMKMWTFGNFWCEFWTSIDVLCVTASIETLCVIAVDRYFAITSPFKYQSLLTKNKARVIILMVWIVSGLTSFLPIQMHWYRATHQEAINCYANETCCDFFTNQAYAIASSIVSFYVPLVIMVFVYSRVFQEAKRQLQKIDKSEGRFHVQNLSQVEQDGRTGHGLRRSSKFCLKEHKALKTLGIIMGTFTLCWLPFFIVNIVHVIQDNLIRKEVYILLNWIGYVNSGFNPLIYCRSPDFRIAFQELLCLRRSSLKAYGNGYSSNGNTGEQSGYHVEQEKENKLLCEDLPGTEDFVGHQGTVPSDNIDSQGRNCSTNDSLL
# DNA polymerase III PolC-type (Bacillus subtilis (strain 168)), sequence (P13267 whole entry, looked up): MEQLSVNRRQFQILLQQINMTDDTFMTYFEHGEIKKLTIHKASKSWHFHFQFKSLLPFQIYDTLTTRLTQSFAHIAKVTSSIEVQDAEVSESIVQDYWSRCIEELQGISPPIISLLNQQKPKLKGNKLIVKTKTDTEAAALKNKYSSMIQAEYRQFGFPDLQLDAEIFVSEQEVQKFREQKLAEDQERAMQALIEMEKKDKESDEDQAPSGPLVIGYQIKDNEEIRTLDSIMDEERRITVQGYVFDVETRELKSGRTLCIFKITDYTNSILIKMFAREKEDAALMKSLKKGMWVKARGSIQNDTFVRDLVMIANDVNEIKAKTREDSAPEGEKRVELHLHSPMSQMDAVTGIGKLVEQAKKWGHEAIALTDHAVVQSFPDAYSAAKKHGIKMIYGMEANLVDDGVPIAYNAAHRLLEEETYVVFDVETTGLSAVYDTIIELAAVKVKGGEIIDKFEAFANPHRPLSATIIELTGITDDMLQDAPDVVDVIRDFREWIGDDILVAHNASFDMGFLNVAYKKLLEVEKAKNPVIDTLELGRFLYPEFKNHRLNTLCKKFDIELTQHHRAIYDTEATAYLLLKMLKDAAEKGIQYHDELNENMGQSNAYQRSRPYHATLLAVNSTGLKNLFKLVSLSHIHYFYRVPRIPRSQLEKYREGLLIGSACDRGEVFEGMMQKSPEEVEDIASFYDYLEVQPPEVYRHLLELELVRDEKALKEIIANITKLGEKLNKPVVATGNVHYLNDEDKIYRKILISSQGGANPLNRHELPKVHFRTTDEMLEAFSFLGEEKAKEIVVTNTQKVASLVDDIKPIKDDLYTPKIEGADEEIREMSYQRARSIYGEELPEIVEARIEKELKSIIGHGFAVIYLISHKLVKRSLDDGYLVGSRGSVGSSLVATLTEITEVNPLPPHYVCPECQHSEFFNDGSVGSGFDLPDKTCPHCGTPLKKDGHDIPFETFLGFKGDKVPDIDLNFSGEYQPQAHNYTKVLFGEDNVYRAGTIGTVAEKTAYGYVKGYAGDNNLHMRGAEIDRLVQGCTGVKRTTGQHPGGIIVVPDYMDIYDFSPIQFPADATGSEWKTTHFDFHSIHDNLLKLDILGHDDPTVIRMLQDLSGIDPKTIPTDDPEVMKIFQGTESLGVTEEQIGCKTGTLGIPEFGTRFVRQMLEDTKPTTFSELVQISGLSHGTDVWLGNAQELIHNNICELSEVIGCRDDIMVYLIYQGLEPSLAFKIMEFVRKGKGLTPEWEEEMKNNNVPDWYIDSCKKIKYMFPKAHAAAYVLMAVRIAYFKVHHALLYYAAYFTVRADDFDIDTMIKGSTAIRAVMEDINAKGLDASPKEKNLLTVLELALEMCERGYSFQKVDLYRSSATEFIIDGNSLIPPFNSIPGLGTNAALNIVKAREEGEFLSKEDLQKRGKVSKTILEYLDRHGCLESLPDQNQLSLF
Structure (SMILES),outcome [1],Potency [2],Potency [3],Potency [4],outcome [5],Potency [6],Potency [7],outcome [8],Potency [9],Potency [10],outcome [11],Potency [12],Potency [13],Potency [14],outcome [15],outcome [16],Potency [17],Potency [18],Potency [19]
CN1CCCC1CCOC(C)(c1ccccc1)c1ccc(Cl)cc1 (centres undefined),inactive,inactive,14.7 µM (active),inactive,inactive,8.28 µM (active),10.4 µM (active),inactive,inactive,inactive,inactive,,,,,,,,
NC(Cc1cccc(-c2ccccc2CP(=O)(O)O)c1)C(=O)O (centres undefined),inactive,,inactive,inactive,inactive,inactive,inactive,inactive,,inactive,inactive,inactive,inactive,inactive,inactive,inactive,inactive,inactive,
CC1CNCCN1S(=O)(=O)c1cccc2cnccc12 (centres undefined),inactive,inactive,,,inactive,,inactive,inactive,inactive,,inactive,,,inactive,,inactive,,inactive,
COc1ccc2c(c1)c(CC(=O)O)c(C)n2C(=O)c1ccccc1,inactive,,inactive,inactive,inactive,inactive,inactive,inactive,inactive,inactive,inactive,inactive,inactive,inactive,inactive,inactive,inactive,inactive,
CC(N)(Cc1ccc(O)c(O)c1)C(=O)O (centres undefined),inactive,,inactive,inactive,inactive,inactive,inactive,,,,inactive,inactive,inactive,inactive,inactive,inactive,2.38 µM (active),5.32 µM (active),
C=CCN1CCc2c(cc(O)c(O)c2Br)[C@@H](c2ccccc2)C1,inactive,inactive,,inactive,inactive,inactive,1.85 µM (active),inactive,inactive,inactive,inactive,,,,,,inactive,44.7 µM (active),
Nc1ccc2c3c(cccc13)C(=O)NC2=O,inactive,inactive,inactive,inactive,,,inactive,,inactive,inactive,inactive,,inactive,,,inactive,,inactive,
O=c1cc(-c2ccccc2F)[nH]c2cc3c(cc12)OCO3,inactive,inactive,inactive,inactive,inactive,,,inactive,inactive,inactive,inactive,,,inactive,,inactive,inactive,,inactive
CCCCOC(=O)NS(=O)(=O)c1sc(CC(C)C)cc1-c1ccc(Cn2c(CC)nc3c(C)cc(C)nc32)cc1,inactive,inactive,,inactive,inactive,inactive,,,inactive,inactive,inactive,,,inactive,,inactive,,,inactive
O[Si](CCCN1CCCCC1)(c1ccc(F)cc1)C1CCCCC1 (centres undefined),inactive,inactive,,inactive,inactive,,0.117 µM (active),inactive,inactive,,inactive,,inactive,,inactive,inactive,inactive,inactive,inactive
C[C@](Cc1ccc(O)c(O)c1)(NN)C(=O)O,inactive,inactive,inactive,inactive,inactive,,,inactive,8.44 µM (active),inactive,inactive,,,inactive,inactive,inactive,,,
Oc1ccc(Cn2cc[nH]c2=S)cc1,inactive,,inactive,inactive,inactive,inactive,inactive,inactive,inactive,inactive,inactive,inactive,inactive,,inactive,inactive,,,
N[C@@H](CCC(=O)N[C@H](CSN=O)C(=O)NCC(=O)O)C(=O)O,inactive,,inactive,inactive,inactive,,inactive,inactive,inactive,inactive,inactive,inactive,inactive,inactive,,inactive,inactive,,
N#Cc1cc([N+](=O)[O-])c2sc(C(N)=O)[n+]([O-])c2c1,,18.5 µM (active),inactive,inactive,inactive,,,inactive,inactive,inactive,inactive,,,inactive,,,inactive,,
O=c1[nH]ccc2c(O)cccc12,inactive,,inactive,,,inactive,,inactive,inactive,,inactive,inactive,inactive,inactive,,,inactive,inactive,
Cc1cccc(C2CN(C)CCc3c2cc(O)c(O)c3Cl)c1 (centres undefined),,inactive,inactive,inactive,inactive,4.65 µM (active),inactive,inactive,inactive,inactive,inactive,,inactive,inactive,inactive,,inactive,,
